Results: PubChem BioAssay (NCI)
Several values for one entry are separate records, joined by “and”; a condition that tells them apart may be missing. Equal entries are not always repeated. This is part of a sample that, as a whole, favours compounds with a hit. Of some 79,000 tested, about 15% had one in any assay. Activity calls are given as the source filed them. No stated cut-off is given here; in the data, active means growth inhibition above about 70%; inactive means the rest. Where a SMILES comes first, the peptide text is derived from it. The star is where a group is joined. Boc = CC(C)(C)OC(=O)*; OBn = c1ccc(CO*)cc1

Assay: NCI Yeast Anticancer Drug Screen. Data for the mlh1 rad18 strain (AID 175)
Details: S. cerevisiae mlh1 rad18 strain growth inhibition, hits give high values; at 50.0 µM unless noted
How it was run: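 Growth inhibition of the yeast strain was measured after compound exposure and expressed relative to vehicle-treated controls. The strain carries defined defects in DNA damage repair.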

With Cn1c2c(c3ccccc31)CCN(CCCCN1CCN(c3ccccc3)CC1)C2=O as the compound, how does the growth inhibition read?
Its growth inhibition is -7.35% (inactive).

With Cc1ccc(S(=O)(=O)C2OC(CO)C(O)C(O)C2O)cc1 (stereo not given) as the compound, how does the growth inhibition read?
Its growth inhibition is -6.25% (inactive).

With CC(C)CC(NC(=O)C(Cc1ccccc1)NC(=O)C(Cc1ccccc1)NC(=O)OC(C)(C)C)C(=O)OCc1ccccc1 (stereo not drawn) (Boc-Phe-Phe-Leu-OBn; configuration not given here) as the compound, how does the growth inhibition read?
Its growth inhibition is 5.95% (inactive).

Which growth inhibition does the source give for CC1CC(C)OC(C(Br)CBr)O1 (stereo not given) here?
The growth inhibition was 12.1% (inactive).

With CCN(CC)CC(=O)Nc1ccc2c(c1)C(=O)c1ccc(NC(=O)CN(CC)CC)cc1C2=O as the compound, how does the growth inhibition read?
The growth inhibition was -8% (inactive).

For CN(C)Cc1ccccc1CC1(O)CCCC1, which growth inhibition is on record?
The growth inhibition was -12.5% (inactive).

For Cc1cccc(C)c1I, which growth inhibition is on record?
The growth inhibition was -50.1% (inactive).

Which growth inhibition does the source give for CCOCNC(=O)NCC(F)(F)C(F)(F)C(F)(F)C(F)(F)C(F)(F)C(F)(F)C(F)(F)F here?
Its growth inhibition is 12.9% (inactive).

With O=C1OC(c2ccccc2)=N/C1=C\c1ccccc1 as the compound, how does the growth inhibition read?
Its growth inhibition is -8.7% (inactive) and 26.8% (inactive).

Which growth inhibition does the source give for CS(C)=NC(=Nc1ccccc1)c1ccccc1 here?
The growth inhibition was 2.05% (inactive).

With CCOC(=O)/C(=C\c1ccccc1)c1ccccc1 as the compound, how does the growth inhibition read?
The growth inhibition was -6.8% (inactive).

Which growth inhibition does the source give for CCN(CC)C(=O)c1cc(OC)c(C(=O)N(CC)CC)cc1OC here?
Its growth inhibition is -8.2% (inactive).

Which growth inhibition does the source give for Cc1cc2nncn2c2ccccc12 here?
Its growth inhibition is 11.2% (inactive).

Which growth inhibition does the source give for CC1=NN(C(=O)Cc2ccccc2)C(=O)/C1=C\c1ccc(O)cc1 here?
The growth inhibition was -29.2% (inactive).

With c1ccc(NN=Nc2ncnc3nc[nH]c23)cc1 as the compound, how does the growth inhibition read?
The growth inhibition was 2.7% (inactive).

Which growth inhibition does the source give for O=C(/C=C/c1ccc(OCc2ccccc2)cc1)c1cccc([N+](=O)[O-])c1 here?
Its growth inhibition is 12.2% (inactive).

For CCCCOC(=O)c1cccc(C)c1, which growth inhibition is on record?
The growth inhibition was -0.9% (inactive).

For CCSC(SCC)=C1C(=O)N(c2ccccc2)N=C1C, which growth inhibition is on record?
The growth inhibition was 2.85% (inactive).

With O=C1OC(c2ccccc2)=N/C1=C/C=C/c1ccco1 as the compound, how does the growth inhibition read?
Its growth inhibition is -40.3% (inactive).

With Nc1nc(N)c2ncn(Cc3ccccc3)c2n1 as the compound, how does the growth inhibition read?
Its growth inhibition is -13.9% (inactive).

Which growth inhibition does the source give for Nc1ncnc(N)c1NC(=O)c1ccc2ccccc2c1 here?
Its growth inhibition is -21.4% (inactive).

For COc1ccc(C2=C(Cl)c3cc(OC)c(OC)cc3C2Cl)cc1 (stereo not given), which growth inhibition is on record?
Its growth inhibition is -41.6% (inactive).

With O=C(c1ccccc1)C1CC1C(=O)c1ccccc1 (stereo not given) as the compound, how does the growth inhibition read?
The growth inhibition was -3.45% (inactive).

For CCOc1ccc(N2C(=O)/C(=C/c3ccc(N(CCC#N)CCC#N)cc3)N=C2c2cc([N+](=O)[O-])ccc2Cl)cc1, which growth inhibition is on record?
Its growth inhibition is -6.6% (inactive).

Which growth inhibition does the source give for N#CCc1cccc(Cl)c1Cl (tested in a mixture with another compound) here?
Its growth inhibition is -7.55% (inactive).

Which growth inhibition does the source give for Nc1c(I)cc(I)c(C(=O)O)c1I here?
The growth inhibition was -39.1% (inactive).

With CC(C)(C)[Si](C)(C)OCC1OC(n2cnc3c(=O)[nH]cnc32)CC1O (stereo not given) as the compound, how does the growth inhibition read?
The growth inhibition was -7.85% (inactive).

With CCCCCCCCCCCCCCCCCn1nnnc1N as the compound, how does the growth inhibition read?
Its growth inhibition is -11.4% (inactive).

For CCC1(CC)C(=O)NN(C(=O)c2ccc(Cl)cc2)C1=O, which growth inhibition is on record?
Its growth inhibition is -37.5% (inactive).

For CCOC(=O)CSC#N, which growth inhibition is on record?
The growth inhibition was 2.9% (inactive).

With O=C(O)c1ccc(C(=O)NCCCN(CCCCN(CCCNC(=O)c2ccc(C(=O)O)c(O)c2O)C(=O)c2ccc(C(=O)O)c(O)c2O)C(=O)c2ccc(C(=O)O)c(O)c2O)c(O)c1O as the compound, how does the growth inhibition read?
Its growth inhibition is 24.9% (inactive).

For CCCCCCCCCCCC[N+](C)([O-])CCCCCC[N+](C)([O-])CCCCCCCCCCCC (stereo not given), which growth inhibition is on record?
Its growth inhibition is 97% (active).

Which growth inhibition does the source give for CCOC(=O)c1[nH]c(-c2[nH]c(-c3[nH]c(-c4[nH]c(C(=O)OCC)c(C)c4C(=O)OCC)c(C(=O)OCC)c3C)c(C)c2C(=O)OCC)c(C(=O)OCC)c1C here?
The growth inhibition was -74% (inactive).

Which growth inhibition does the source give for O=c1cnn2c(n1)OC1C(O)C(CO)OC12 (stereo not given) here?
The growth inhibition was 22% (inactive).

For N#Cc1c(-c2ccccc2Cl)c(-c2ccccc2Cl)nn(CCO)c1=O, which growth inhibition is on record?
The growth inhibition was 27.5% (inactive).

Which growth inhibition does the source give for O=C(O)c1ccccc1SCCO here?
Its growth inhibition is -3.8% (inactive).

With Cc1ccc(S(=O)(=O)N/N=C/c2ccoc2)cc1 as the compound, how does the growth inhibition read?
Its growth inhibition is -14.4% (inactive).

Which growth inhibition does the source give for COc1ccc(NC(=O)CC/C(CC(=O)c2ccco2)=N/NC(=O)C(N)=O)cc1 here?
The growth inhibition was -18.1% (inactive).

With Cc1ncc(CN=Cc2ccc(Cl)cc2)c(N)n1 as the compound, how does the growth inhibition read?
Its growth inhibition is 13.2% (inactive).

Which growth inhibition does the source give for CCSCCC#N here?
The growth inhibition was -10.2% (inactive).
